About 45 (0.07%) of roughly 65,000 compounds were called active. Only a sample is shown. Unmarked numbers belong to inactive results. Calls come from the whole dose curve.
Potency is the fitted concentration of half-maximal effect.

This test concerns Schistosoma mansoni peroxiredoxin 2 (Prx2). As to the kind of experiment: Schistosoma Mansoni Peroxiredoxins (Prx2). Conditions: S. mansoni Prx2 activity coupled to TGR/GSH (TGR is thioredoxin glutathione reductase), NADPH fluorescence loss, qHTS. The text has this:
NIH Molecular Libraries Screening Centers Network [MLSCN]
NIH Chemical Genomics Center [NCGC]
David Williams [Illinois State University]
Schistosoma mansoni, a causative agent of schistosomiasis, resides in the bloodstream of their host up to 30 years without being eliminated by the host immune attack. One proposed survival mechanism is the production of an antioxidant "firewall" that neutralizes the oxidative assault of the host's immune attack. Schistosoma mansoni peroxiredoxins (Prx) are important parasite antioxidant proteins that play a crucial role in redox balance mechanisms. […] First, the proteins are essential for the parasite survival. […] Third, the protein(s) is amenable for study at the molecular level and can be produced in bacteria in large quantities, in soluble and active form. Inhibition of Prx activity was screened in a coupled-enzyme format with reducing equivalents being transferred from NADPH to […] intermediate via thioredoxin/glutathione reductase (TGR)-catalyzed reaction, then from thioredoxin to hydrogen peroxide via Prx-catalyzed electron transfer. A decrease in the fluorescence intensity of NADPH was used to measure the enzyme activity. Purified S. mansoni TGR and Prx were provided by Professor David L. Williams, Illinois State University.
NCGC Assay Protocol Summary:
100 mM phosphate buffer, pH 7.4, 10 mM EDTA, 0.01% Tween-20.
100 uM NADPH/25 nM TGR/700 uM GSH/50 nM Prx2 mixture in columns 1, 2, 5-48. Titration of control potassium antimonyl tartrate (PAT, from 1 mM, then 1:5) pin-transferred to lower half of column 2. Column 1 and upper half of column 2 are neutral (100% activity).
Three uL of reagents were dispensed to 1536-well Greiner black plates. Compounds and controls (20 nL) were transferred via Kalypsys PinTool. The plates were incubated for 15 min at room temperature, and then a 1 uL aliquot of 400 uM NADPH/700 uM GSH was added, immediately followed by a 1uL aliquot of 2.5 mM H2O2 (to start the reaction). The plate was transferred to ViewLux (Perkin-Elmer) High-throughput CCD imager where kinetic measurements (every 30 sec, for a total of 8 min) of NADPH fluorescence were taken using 365 nm excitation/450 nm emission filter set. During dispense, enzyme-containing reagent bottles were kept submerged into 4 deg C water bath to minimize degradation.
Keywords: NIH Roadmap, MLSCN, MLI, MLSMR, David Williams, Peroxyredoxin, Schistosoma mansoni, prx2, prx, , qHTS, NCGC
In general terms: Quantitative high-throughput screening tests each substance at several concentrations.
`Oc1ccc2ccccc2c1C=NCc1c(O)ccc2ccccc12`: the Potency was above 57 µM.

As for `CC(C)(O)[C@H]1[C@H]2OC(=O)[C@@H]1[C@]1(O)C[C@H]3O[C@]34C(=O)O[C@H]2[C@]14C`, the Potency is above 25.6 µM.

Turning to `CC(C)[C@H](CO)Nc1nc(Nc2cc(N)cc(Cl)c2)c2ncn(C(C)C)c2n1`, the Potency is above 57 µM.

Take `O=c1[nH]c(=O)n([C@H]2C[C@H](O)[C@H](CO)O2)cc1Br`: the Potency is above 57 µM.

In the case of `COc1cccc(Cn2c(=O)c(CCc3ccccc3)nc3cnc(N(C)C)nc32)c1`, the Potency is above 11.4 µM.

As to `COc1ccccc1CNc1ncncc1-c1cccnc1`, the Potency is above 57 µM.

`COc1ccc(NC(=O)N2CC3(CCN(C(C)=O)CC3)C2)cc1`: the Potency is above 57 µM.

Turning to `Cc1ccccc1-c1nc(N(C)Cc2ccco2)c2ccccc2n1`, the Potency is above 57 µM.

Take `O=C(c1cc(C(F)(F)F)cc(C(F)(F)F)c1)N1CCC2(CCCN(Cc3ccncc3)C2)CC1`: the Potency is above 57 µM.

With `C[C@H](CCC(=O)NCC(=O)O)[C@H]1CC[C@H]2[C@H]3[C@@H](C[C@@H](O)[C@]12C)[C@]1(C)CC[C@H](O)C[C@@H]1C[C@@H]3O`, the Potency is above 57 µM.

`Cc1nc2cnc(Nc3ccccc3)nc2n(C[C@H]2CCCO2)c1=O`: the Potency is above 57 µM.

With `CC[N+](C)(CC)CCC[n+]1c(-c2ccccc2)c2cc(N)ccc2c2ccc(N)cc21`, the Potency was above 57 µM.

Take `NCC[Se][Se]CCN`: the Potency was above 57 µM.

Regarding `CCCC[C@H]1C(=O)N(c2ccccc2)N(c2ccc(O)cc2)C1=O`, the Potency was above 57 µM.

In the case of `FC(F)(F)c1ccccc1-c1cc(NCc2ccccc2)ncn1`, the Potency is above 57 µM.

Turning to `O=C(Nc1cccc(F)c1)N1CC2(CCN(C(=O)c3cnccn3)CC2)C1`, the Potency was above 57 µM.

For the compound `COCCn1c(=O)c(CCc2ccccc2)nc2cncnc21`, the Potency was above 57 µM.

For `O=C(c1cnccn1)N1CCC2(CCCN(Cc3ccccc3)C2)CC1`, the Potency is above 57 µM.

On to `COc1ccc(-c2nc3cnc(Oc4ccccc4)nc3n(Cc3cccs3)c2=O)cc1`, for which the Potency was above 57 µM.

Consider `COCCn1c(=O)c(-c2cccs2)nc2cncnc21`, for which the Potency is above 57 µM.

For `Cc1noc(C)c1-c1nccc(N2CCOCC2)n1`, the Potency is above 57 µM.

Regarding `O=C(c1cc(C(F)(F)F)cc(C(F)(F)F)c1)N1CCC2(CCCN(c3ccccn3)C2)CC1`, the Potency was above 57 µM.

Take `C/C=C1\C(=O)C[C@@H]2[C@@H]3CCC4=CC(=O)CC[C@@]4(C)[C@H]3CC[C@@]12C`: the Potency is above 57 µM.

In the case of `CS(=O)(=O)N1CCC[C@@]2(CCN(c3ccncc3)C2)C1`, the Potency is above 57 µM.

Consider `CCS(=O)(=O)N(C)[C@@H]1c2cc(C#N)ccc2OC(C)(C)[C@H]1O`, for which the Potency was above 57 µM.

As for `O=C(c1ccco1)N1CCC[C@@]2(CCN(Cc3nccs3)C2)C1`, the Potency was above 57 µM.

As to `COC(=O)[C@@]1(Cc2ccc(F)cc2)[C@H]2c3cc(C(=O)N4CCCC4)n(C[C@H](O)CO)c3C[C@H]2CN1C(=O)c1ccccc1`, the Potency was above 57 µM.

`Cc1nc2cnc(Nc3ccccc3)nc2n(Cc2ccc(F)cc2)c1=O`: the Potency is above 57 µM.

On to `O=C(c1cccc(F)c1)N1CCC2(CC1)CCN(c1ccccc1)CC2`, for which the Potency is above 57 µM.

Consider `Cc1nc2cnc(Oc3cccc(Cl)c3)nc2n(C2CC2)c1=O`, for which the Potency was above 57 µM.

Take `NC[C@@H]1O[C@H](O[C@@H]2[C@H](O[C@@H]3O[C@H](CO)[C@@H](COC[C@H]4O[C@@H](CN)[C@@H](O)[C@@H](O)[C@@H]4N)[C@@H]3O)[C@@H](O)[C@@H](N)C[C@H]2N)[C@@H](N)[C@H](O)[C@@H]1O`: the Potency was above 57 µM.

Regarding `CC(C)(C)NCC[C@@H](O)c1cc(C(F)(F)F)nc2c(C(F)(F)F)cccc12`, the Potency was above 57 µM.

As for `CCNCCCNCCCNCCCNCC`, the Potency was above 57 µM.

Turning to `COCC(=O)N1CCC2(CCCN(c3ccccc3)C2)CC1`, the Potency was above 57 µM.

Take `c1cncc(-c2nc(N3CCNCC3)c3ccccc3n2)c1`: the Potency is above 57 µM.

As to `c1ccc(CCN2CCN=C2Cc2ccccc2)cc1`, the Potency is above 57 µM.

Take `COC(=O)[C@@]1(Cc2ccccc2)[C@H]2c3cc(C(=O)N4CCCC4)n(Cc4ccc(C)o4)c3C[C@H]2CN1C(=O)c1ccccc1`: the Potency is above 57 µM.

As for `Cc1nc2cnc(N3CCNCC3)nc2n(Cc2ccc(F)cc2)c1=O`, the Potency was above 57 µM.

Turning to `COC(=O)[C@H](C)[C@H]1C[C@]1(C)[C@H](NC(=O)OCc1ccccc1)c1ccccc1`, the Potency was above 57 µM.

In the case of `O=c1c(-c2ccc(F)cc2)nc2cnc(N3CCNCC3)nc2n1Cc1cccs1`, the Potency was above 11.4 µM.

Turning to `CCC[C@@H]1C[C@@]1(CCC)C(NS(=O)(=O)c1cccc2cccnc12)c1ccc(Cl)cc1` (some centres not stated), the Potency was above 57 µM.

Take `NS(=O)(=O)c1cc(C(=O)O)c(Cl)c([N+](=O)[O-])c1Cl`: the Potency was above 57 µM.

As for `O=c1[nH]c(=O)c2nc3ccccc3nc2[nH]1`, the Potency is above 57 µM.

For `N#Cc1ccc(CN2CCCC3(CCN(C(=O)c4ccco4)CC3)C2)cc1`, the Potency was above 57 µM.

For `CC(=O)N1CCC2(CCCN(Cc3ccccc3)C2)CC1`, the Potency is above 57 µM.

Consider `CN1[C@H]2CC(OC(=O)[C@@H](CO)c3ccccc3)C[C@H]1[C@H]1O[C@H]12` (some centres not stated), for which the Potency was above 57 µM.

`COc1ccc2nccc(C(=O)O)c2c1`: the Potency was above 25.6 µM.

With `CN(Cc1ccco1)c1cc(-c2ccccc2C(F)(F)F)ncn1`, the Potency was above 57 µM.

In the case of `COc1ccc(-c2nc3cnc(N(C)C)nc3n(Cc3cccs3)c2=O)cc1`, the Potency was above 57 µM.

With `Cn1cccc1C(=O)N1CCC2(CC1)CN(c1cccc(-c3ccccc3)c1)C2`, the Potency is above 57 µM.

Take `O=C(c1ccc([N+](=O)[O-])cc1)[C@@H](Br)[C@@H](Br)c1ccnc2ccccc12`: the Potency was above 57 µM.

Regarding `CCCN(C/C=C\I)[C@@H]1CCc2cccc(O)c2C1`, the Potency is above 57 µM.

For the compound `O=C(c1ccncc1)N1CCC2(CCCN(C(c3ccccc3)c3ccccc3)C2)CC1`, the Potency was above 57 µM.

As to `Nc1nc(N)c2[nH]c(CNc3ccc(C(=O)O)cc3)nc2n1`, the Potency is above 57 µM.

`COc1ccccc1CCn1c(=O)c(-c2cn(C)c3ccccc23)nc2cncnc21`: the Potency is above 57 µM.

Turning to `Cc1cc(N2CCCCC2)nc2ccc(Cc3ccc4nc(N5CCCCC5)cc(C)c4c3)cc12`, the Potency was above 11.4 µM.

With `CC(C)C[C@@H](CC(=O)N[C@@H](CCC(=O)O)CC(=O)O)NC(=O)[C@@H]1CCCC[C@H]1NC(=O)C[C@@H](NC(=O)C[C@H](CO)NC(=O)[C@@H]1CCCC[C@H]1N)C(C)C`, the Potency is above 25.6 µM.

For `O=c1c(CCc2ccccc2)nc2cnc(N3CCNCC3)nc2n1Cc1cccs1`, the Potency is above 57 µM.

As for `CS(=O)(=O)N1CCC2(CCN(c3ccncc3)CC2)CC1`, the Potency was above 57 µM.

For the compound `N[C@H](C(=O)O)c1ccc(C(=O)O)c(O)c1`, the Potency was above 57 µM.

Turning to `Cc1cc(OCC(=O)O)c(Cl)cc1Cl`, the Potency was above 57 µM.

For `CC(C)NC(=O)N1CC[C@@]2(CCCN(C(=O)c3cccc(F)c3)C2)C1`, the Potency was above 57 µM.

Turning to `Cn1c(=S)c2[nH]c(SCCCc3ccccc3)nc2n(C)c1=O`, the Potency is above 57 µM.

Regarding `CN1CCC2(CC1)CCN(S(=O)(=O)c1ccccc1)CC2`, the Potency is above 57 µM.

Turning to `Cc1cc2c(cc1C)NC1=C(N2)O[C@H](c2c[nH]c3ccc(COc4ccccc4)cc23)C1=O`, the Potency was above 57 µM.

As to `O=c1c(-c2cc(F)cc(F)c2)nc2cnc(Oc3ccccc3)nc2n1C[C@H]1CCCO1`, the Potency is above 11.4 µM.

With `FC(F)(F)c1ccccc1-c1nc(-n2ccnc2)c2ccccc2n1`, the Potency is above 57 µM.

In the case of `O=C(O)c1ccc(C(=O)O)c2c(C(=O)O)ccc(C(=O)O)c12`, the Potency is above 57 µM.

For the compound `COc1ccccc1CNc1ncnc2ccc(-c3c(C)noc3C)cc12`, the Potency was above 57 µM.

For `CC(C)c1ccc2c([Si](C)(C)C)c3c(nc2c1)-c1cccc(=O)n1C3`, the Potency is above 57 µM.

On to `COc1ccc2[nH]c3cc4c(=O)c5cc(OC)ccc5[nH]c4cc3c(=O)c2c1`, for which the Potency is above 57 µM.

As for `Cc1cccc(CNc2ccnc(-c3cccnc3)n2)c1`, the Potency is above 57 µM.

With `C[C@@H](C(=O)Nc1ccc2ccccc2c1)[C@@H]1C[C@@]1(C)[C@@H](NC(=O)c1cccnc1)c1ccccc1`, the Potency is above 57 µM.

As for `CCNc1ncc2ncc(=O)n(Cc3cccc(OC)c3)c2n1`, the Potency was above 57 µM.

Turning to `Cc1c(C)c2c(c(C)c1O)CC[C@@](C)(CN1CCN(c3cc(N4CCCC4)nc(N4CCCC4)n3)CC1)O2`, the Potency is above 25.6 µM.

Regarding `CN(C)C(=O)c1ccc(-c2cncnc2NC2CCNCC2)cc1`, the Potency was above 57 µM.

In the case of `COc1ccc(Br)c2c1C[C@H](C(=O)O)CC2`, the Potency was above 57 µM.

For `COC(=O)[C@@H]1[C@H]2C[C@H]3c4[nH]c5cc(OC)ccc5c4CCN3C[C@@H]2C[C@@H](OC(=O)c2cc(OC)c(OC)c(OC)c2)[C@@H]1OC`, the Potency is above 57 µM.

For `O=C(c1ccc(F)cc1)C1CCN(CCCCc2ccccc2)CC1`, the Potency is above 57 µM.

Take `Cc1ccnc(N)c1`: the Potency is above 25.6 µM.

Regarding `COc1ccccc1CNc1cc(-c2ccccc2CN(C)C)ncn1`, the Potency was above 57 µM.

Take `O=C(NCc1ccccc1)[C@H]1C[C@@H]1[C@H](NP(=O)(c1ccccc1)c1ccccc1)c1ccccc1`: the Potency was above 57 µM.

The values above are taken from PubChem BioAssay AID448 (National Center for Advancing Translational Sciences (NCATS), 2006).
